Experimental data: PubChem BioAssay AID493185 (National Center for Advancing Translational Sciences (NCATS), 2011)
Calls of active or inactive are those of the source. Where a call stands in place of a potency, no number is given. Calls follow the shape of the dose curve; as a rule, active = well fitted activation curve with a large enough effect; inconclusive = small, poorly fitted or top-dose-only effect; inactive = no such curve, though single readings can be large or run the other way.

Experiment: Counterscreen for Identifying a Potential Treatment of Ataxia-Telangiectasia: Hit Validation
Details: cell-free AlphaLISA/AlphaScreen artifact counterscreen, PBS only, no cells; series mostly up to 76.9 µM
Outline: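 Without cells, compounds at up to 76.7 uM final were combined with premixed anti-pKAP1/anti-KAP1 AlphaLISA bead reagents, protease inhibitors and lysis buffer; signal read after 6 hr at 25C to flag assay-platform artifacts.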
Potency is read from the fitted curve at half-maximal effect.

| Structure (SMILES) | Potency |
| --- | --- |
| Oc1ccc(-c2nccc(-c3ccc(F)cc3)n2)cc1 | inactive |
| c1ccc2c(c1)nc(Nc1ccc(N3CCCCC3)cc1)c1nncn12 | inactive |
| Oc1cccc(NC(=S)N=Nc2c(O)[nH]c3ccccc23)c1 | inactive |
| COc1ccccc1N1CCN(C(=O)c2cc(=O)c3c(C)cc(C)cc3o2)CC1 | inactive |
| Cc1cc2c(c(=O)o1)C(CCC1CCCCC1)C(C#N)=C(N)O2 (stereo unspecified) | inactive |
| O=C(CCCn1nnnc1CN1CCOCC1)N1CCC(c2ccc(F)cc2)C1 (stereo unspecified) | inactive |
| O=C1/C(=C/c2ccc(N3CCOCC3)o2)SC(=Nc2ccccc2)N1CCc1c[nH]c2ccccc12 | inactive |
| C=C(C)n1c(=O)n(Cc2ccccc2C)c2ccccc21 | inactive |
| O=C1NC(NS(=O)(=O)c2ccc(Cl)cc2)(C(F)(F)F)C(=O)N1CCc1ccccc1 (stereo unspecified) | inactive |
| CC(C)CNS(=O)(=O)c1cc(C(=O)O)c(Cl)cc1Cl | inactive |
| O=C(N/N=C/c1cccc2ccccc12)c1cccnc1 | inactive |
| Cc1ccc(NC(=O)NC(=O)N(C(C)C)S(C)(=O)=O)nc1 | inactive |
| COc1ccccc1[C@H]1C(c2cccc(Cl)c2)=NN(c2ccccc2)[C@@H]1CO | 29.2 µM (active) |
| O=C(Nc1ccc([N+](=O)[O-])cc1)c1cc2ccccc2nc1Cl | inactive |
| COc1ccc(-c2nc3n(c2C)Cc2ccccc2-3)cc1 | 32.8 µM (active) |
| CC1CCCC(C)N1CCCNC(=O)Cn1ncc2c3ccccc3n(C)c2c1=O (stereo unspecified) | inactive |
| CS(=O)(=O)c1ccc(-c2csc(-c3cccnc3)n2)cc1 | inactive |
| O=C(c1cccc(F)c1)N1CCCC(C(=O)N2CCCCCC2)C1 (stereo unspecified) | inactive |
| COc1cc(/C=C2\CCOC2=O)cc(OC)c1OC | inactive |
| COc1ccc(Cl)cc1NC(=O)C[n+]1cccc(C)c1 | inactive |
| CCOC(=O)CNS(=O)(=O)Cc1ccccc1 | inactive |
